Laboratory results reported in PubChem BioAssay.

Molecular target: Tumor necrosis factor receptor superfamily member 10B (Homo sapiens) (UniProt O14763)
Experiment: viability loss of caspase-8 NB7 cells with TRAIL – with/without TRAIL, luminescence panel, confirmation (AID 651596)
Conditions: NB7 neuroblastoma + caspase-8, TRAIL sensitization, NB7 Caspase-8, with TRAIL, mean of runs, at 10 µM, stronger effect = higher value

Chain of Tumor necrosis factor receptor superfamily member 10B (Homo sapiens) (O14763 whole entry, looked up): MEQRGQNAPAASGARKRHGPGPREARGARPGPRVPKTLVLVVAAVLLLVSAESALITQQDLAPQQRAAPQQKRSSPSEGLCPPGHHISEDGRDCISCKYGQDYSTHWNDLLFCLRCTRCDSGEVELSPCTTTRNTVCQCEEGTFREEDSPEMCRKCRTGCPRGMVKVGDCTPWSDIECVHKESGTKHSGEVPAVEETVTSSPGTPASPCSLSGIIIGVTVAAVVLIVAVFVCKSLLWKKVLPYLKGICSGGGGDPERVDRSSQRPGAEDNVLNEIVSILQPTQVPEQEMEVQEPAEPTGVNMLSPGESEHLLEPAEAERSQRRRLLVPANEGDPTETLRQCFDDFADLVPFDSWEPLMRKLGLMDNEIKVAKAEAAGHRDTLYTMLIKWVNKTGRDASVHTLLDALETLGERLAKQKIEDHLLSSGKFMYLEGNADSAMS

Going from `N/C(Cc1ccc(Cl)cc1)=N\OC(=O)c1ccc2ccccc2c1` to `Nc1nc(Nc2ccc(Cl)cc2)nc2ccccc12`, the activity falls from 98.5% to 84.4%.

Compared with `Nc1nc(Nc2ccccc2)nc2ccccc12`, `Cc1cc(N/N=C\c2ccccc2)nc(-c2ccccc2O)n1` is lower in activity: 69.2% for the first, 41.2% for the second.

Going from `O=C(Nc1ccc2c(c1)nc1n2CCSC1)c1ccccc1` to `Cc1ccc(C(=O)Nc2ccc3c(c2)CCC3)cc1`, the activity rises from 69.8% to 78.7%.

Compared with `Cc1cccc(-c2cc3nc(-c4ccccc4)cc(=O)n3[nH]2)c1`, `COCCCNc1ccn2nc(-c3ccccc3)cc2n1` is higher in activity: 50% for the first, 50.1% for the second.

Going from `CCOc1ccc(-c2cc(C(=O)N/N=C(\C)c3cccnc3)c3ccccc3n2)cc1` to `COc1ccc(C(=O)Nc2nc3ccccc3[nH]2)cc1`, the activity rises from 74% to 96.3%.

First: CN(c1ccccc1)S(=O)(=O)c1ccc(NC(=O)c2nc(S(C)(=O)=O)ncc2Cl)cc1
Second: Cc1ccc(CS(=O)(=O)c2ncc(Cl)c(C(=O)Nc3nnc(C(C)C)s3)n2)cc1
The activity of the first is higher: 80.7% for the first, 67.5% for the second.

First: COc1cccc(-n2c(SCC(=O)N3CCCCC3)nc3c([nH]c4ccccc43)c2=O)c1
Second: COc1ccc(-c2nc3ccccc3[nH]2)cc1
The activity of the first is lower: 28.7% for the first, 89% for the second.

Compared with `C=C(C)CSc1nnc2n(C)c(=O)c3c4c(sc3n12)CCC4`, `CCc1nc(N2CCN(C(=O)CCl)CC2)c2c3c(sc2n1)CC(C)CC3` (stereo not given) is higher in activity: 61.6% for the first, 99.3% for the second.

First: COc1ccccc1N1CCN(c2ccc3ccccc3n2)CC1
Second: Cc1ccc(-c2cnn(-c3ccccc3)c2N)cc1
The activity of the first is lower: 38.5% for the first, 78.6% for the second.

Compared with `CC(C)N1CCc2c(sc(NC(=O)c3ccc([N+](=O)[O-])o3)c2C(N)=O)C1`, `CN(C)S(=O)(=O)c1ccc(C(=O)Nc2nnc(SCC(=O)N3CCOCC3)s2)cc1` is higher in activity: -2.23% for the first, 62.7% for the second.

First: CCSc1ccc(-c2cc(NC=O)c3ncc(-c4cccc(C(=O)NCCN(C)C)c4)n3c2)cc1
Second: COc1ccc(NC(=O)c2cccc(N3C(=O)c4ccc(C(=O)Nc5ccc(OC)c(O)c5)cc4C3=O)c2)cc1O
The activity of the first is lower: 50.4% for the first, 71.7% for the second.

First: Cc1ccnc(NC(=O)c2ccc3c(c2)OCO3)c1
Second: Cc1ccc(NC(=O)c2ccc3c(c2)OCCO3)cc1
The activity of the first is higher: 82.5% for the first, 76% for the second.

Going from `O=C(CCl)Nc1cccc(Oc2ccccc2)c1` to `Cc1ccnc(NC(=O)c2sc3ccccc3c2Cl)c1`, the activity falls from 97.7% to 91.6%.

Going from `O=c1oc2ccccc2cc1-c1csc(Nc2nc3c(F)cccc3s2)n1` to `Cc1csc(C(C#N)C(=O)c2cc3ccccc3o2)n1` (stereo not given), the activity rises from 11.9% to 57.3%.

Compared with `Cn1c(-c2ccc(Br)o2)nc2ccccc21`, `Cc1ccsc1C(=O)Nc1nc2ccccc2[nH]1` is higher in activity: 57.9% for the first, 82% for the second.

Going from `O=C(Nc1nc2ccccc2s1)c1ccc(OCC2CCCO2)cc1` (stereo not given) to `COc1ccc(NC(=O)c2ccc3c(c2)OCCO3)cc1OC`, the activity falls from 73.5% to 51.8%.

Compared with `O=C(N/N=C/c1cccs1)c1ccc2c(c1)OCO2`, `CCC1=NN(C(=O)c2cccc(Br)c2)C(O)(c2ccc(Br)cc2)C1` (stereo not given) is lower in activity: 71.7% for the first, 19.9% for the second.

Going from `Clc1ccccc1CSc1nc2ccncc2[nH]1` to `COc1ccc(/C=C(\C#N)c2nc3ccccc3[nH]2)cc1O`, the activity falls from 79% to 56.5%.

Compared with `COc1ccc(-c2cn3ccccc3n2)cc1[N+](=O)[O-]`, `Cc1ccc(-c2nn(CC(=O)NCc3cc(-c4nn(C)c(=O)c5ccccc45)ccc3C)c(=O)c3ccccc23)cc1` is higher in activity: 50.9% for the first, 90.9% for the second.

Going from `C=C1C(=O)C23CCC4C(C)(C(=O)OC)CCCC4(C)C2CCC1(O)C3` (stereo not given) to `O=C(C[C@H]1C/C=C\C[C@H](NC(=O)OCC2c3ccccc3-c3ccccc32)C(=O)OC[C@H](Cc2ccccc2)NC1=O)N[C@H](CO)Cc1ccccc1`, the activity falls from 95.6% to 11.8%.

Test system: not listed separately
Experiment: as above
Conditions: NB7 neuroblastoma + caspase-8, without TRAIL, NB7 Caspase-8, without TRAIL, mean of runs, at 10 µM

Going from `N/C(Cc1ccc(Cl)cc1)=N\OC(=O)c1ccc2ccccc2c1` to `Nc1nc(Nc2ccc(Cl)cc2)nc2ccccc12`, the activity falls from 95% to 83.5%.

First: Nc1nc(Nc2ccccc2)nc2ccccc12
Second: Cc1cc(N/N=C\c2ccccc2)nc(-c2ccccc2O)n1
The activity of the first is higher: 61.3% for the first, 24.4% for the second.

Going from `O=C(Nc1ccc2c(c1)nc1n2CCSC1)c1ccccc1` to `Cc1ccc(C(=O)Nc2ccc3c(c2)CCC3)cc1`, the activity rises from 60% to 76.2%.

Going from `Cc1cccc(-c2cc3nc(-c4ccccc4)cc(=O)n3[nH]2)c1` to `COCCCNc1ccn2nc(-c3ccccc3)cc2n1`, the activity falls from 55.2% to 35.5%.

Compared with `CCOc1ccc(-c2cc(C(=O)N/N=C(\C)c3cccnc3)c3ccccc3n2)cc1`, `COc1ccc(C(=O)Nc2nc3ccccc3[nH]2)cc1` is higher in activity: 69.6% for the first, 95.1% for the second.

Going from `CN(c1ccccc1)S(=O)(=O)c1ccc(NC(=O)c2nc(S(C)(=O)=O)ncc2Cl)cc1` to `Cc1ccc(CS(=O)(=O)c2ncc(Cl)c(C(=O)Nc3nnc(C(C)C)s3)n2)cc1`, the activity falls from 99.3% to 59.3%.

Going from `COc1cccc(-n2c(SCC(=O)N3CCCCC3)nc3c([nH]c4ccccc43)c2=O)c1` to `COc1ccc(-c2nc3ccccc3[nH]2)cc1`, the activity rises from 19.4% to 90.7%.

First: C=C(C)CSc1nnc2n(C)c(=O)c3c4c(sc3n12)CCC4
Second: CCc1nc(N2CCN(C(=O)CCl)CC2)c2c3c(sc2n1)CC(C)CC3 (stereo not given)
The activity of the first is lower: 63.9% for the first, 91.5% for the second.

Compared with `COc1ccccc1N1CCN(c2ccc3ccccc3n2)CC1`, `Cc1ccc(-c2cnn(-c3ccccc3)c2N)cc1` is higher in activity: 24.1% for the first, 77% for the second.

Going from `CC(C)N1CCc2c(sc(NC(=O)c3ccc([N+](=O)[O-])o3)c2C(N)=O)C1` to `CN(C)S(=O)(=O)c1ccc(C(=O)Nc2nnc(SCC(=O)N3CCOCC3)s2)cc1`, the activity falls from 93.5% to 66%.

Compared with `CCSc1ccc(-c2cc(NC=O)c3ncc(-c4cccc(C(=O)NCCN(C)C)c4)n3c2)cc1`, `COc1ccc(NC(=O)c2cccc(N3C(=O)c4ccc(C(=O)Nc5ccc(OC)c(O)c5)cc4C3=O)c2)cc1O` is lower in activity: 87.7% for the first, 85.6% for the second.

Going from `Cc1ccnc(NC(=O)c2ccc3c(c2)OCO3)c1` to `Cc1ccc(NC(=O)c2ccc3c(c2)OCCO3)cc1`, the activity falls from 82.9% to 73.2%.

Compared with `O=C(CCl)Nc1cccc(Oc2ccccc2)c1`, `Cc1ccnc(NC(=O)c2sc3ccccc3c2Cl)c1` is lower in activity: 97.7% for the first, 90.8% for the second.

Compared with `O=c1oc2ccccc2cc1-c1csc(Nc2nc3c(F)cccc3s2)n1`, `Cc1csc(C(C#N)C(=O)c2cc3ccccc3o2)n1` (stereo not given) is higher in activity: 5.5% for the first, 61.2% for the second.

First: Cn1c(-c2ccc(Br)o2)nc2ccccc21
Second: Cc1ccsc1C(=O)Nc1nc2ccccc2[nH]1
The activity of the first is lower: 61.8% for the first, 85.7% for the second.

Compared with `O=C(Nc1nc2ccccc2s1)c1ccc(OCC2CCCO2)cc1` (stereo not given), `COc1ccc(NC(=O)c2ccc3c(c2)OCCO3)cc1OC` is lower in activity: 67% for the first, 51.2% for the second.

Going from `O=C(N/N=C/c1cccs1)c1ccc2c(c1)OCO2` to `CCC1=NN(C(=O)c2cccc(Br)c2)C(O)(c2ccc(Br)cc2)C1` (stereo not given), the activity falls from 66% to 22.4%.

Compared with `Clc1ccccc1CSc1nc2ccncc2[nH]1`, `COc1ccc(/C=C(\C#N)c2nc3ccccc3[nH]2)cc1O` is lower in activity: 79.3% for the first, 72.5% for the second.

Going from `COc1ccc(-c2cn3ccccc3n2)cc1[N+](=O)[O-]` to `Cc1ccc(-c2nn(CC(=O)NCc3cc(-c4nn(C)c(=O)c5ccccc45)ccc3C)c(=O)c3ccccc23)cc1`, the activity falls from 53% to 35.5%.

Compared with `C=C1C(=O)C23CCC4C(C)(C(=O)OC)CCCC4(C)C2CCC1(O)C3` (stereo not given), `O=C(C[C@H]1C/C=C\C[C@H](NC(=O)OCC2c3ccccc3-c3ccccc32)C(=O)OC[C@H](Cc2ccccc2)NC1=O)N[C@H](CO)Cc1ccccc1` is lower in activity: 98.7% for the first, -2.65% for the second.
